High-throughput results from PubChem BioAssay.
FLuc modulator: qHTS profiling assay for firefly luciferase inhibitor/activator using purifed enzyme and Km concentrations of substrates (counterscreen for miR-21 project); Luciferin 4-monooxygenase (Photinus pyralis), P08659; purified FLuc, Km substrates, luminescence inhibition; Potency, µM (top dose mostly 57.5 µM), actives largely listed as inhibitors; hit rate 6.9% among 360,000; AID 588342, 2011; further: nearly all actives have a fitted effect of over 55% in size
Target sequence (P08659 whole entry, looked up): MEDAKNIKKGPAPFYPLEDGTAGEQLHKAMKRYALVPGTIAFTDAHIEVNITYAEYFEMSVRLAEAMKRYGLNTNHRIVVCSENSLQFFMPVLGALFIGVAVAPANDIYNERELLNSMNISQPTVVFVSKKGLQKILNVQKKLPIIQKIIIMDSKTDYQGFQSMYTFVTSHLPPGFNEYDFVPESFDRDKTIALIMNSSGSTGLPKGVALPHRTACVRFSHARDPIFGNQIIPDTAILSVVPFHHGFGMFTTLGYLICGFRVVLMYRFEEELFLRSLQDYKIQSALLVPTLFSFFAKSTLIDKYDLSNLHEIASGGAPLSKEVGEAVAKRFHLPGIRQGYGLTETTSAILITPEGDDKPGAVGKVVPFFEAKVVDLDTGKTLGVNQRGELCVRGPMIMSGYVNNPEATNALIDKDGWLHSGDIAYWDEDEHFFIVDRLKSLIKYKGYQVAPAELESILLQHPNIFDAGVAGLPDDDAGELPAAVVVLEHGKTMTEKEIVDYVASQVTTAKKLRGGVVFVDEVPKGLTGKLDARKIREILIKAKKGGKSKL
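Biochemical qHTS of compounds, final roughly 60 µM downward over six points, against 10 nM purified firefly luciferase using Km concentrations of substrates (10 uM D-luciferin, 10 uM ATP) in Tris acetate pH 7.5 buffer; luminescence output.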
ELG1 genotox: qHTS screen for small molecules that induce genotoxicity in human embryonic kidney (HEK293T) cells expressing luciferase-tagged ELG1. HEK293T ELG1-luciferase reporter, luminescence, 16 h. Potency, µM (doses to about 46 µM), most hits filed as activators. hit rate 1.3% among 330,000. AID 504466, 2011; further: nearly all actives have a fitted effect of over 60% in size
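Reporter readout depends on ELG1 protein level, which increases with genetic stress. After 16 hr compound exposure at 37 °C, luciferase activity was quantified using ONE-Glo.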
NPC1 promoter act: qHTS Assay for NPC1 Promoter Activators. Huh7 NPC1 promoter luciferase reporter, 24 h. hit rate 2.4% among 320,000. AID 485313, 2010. Potency, µM (titrated, usually from 9.22 µM), actives largely listed as activators; further: nearly all actives have a fitted effect of over 60% in size
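Cells: Huh7 expressing luciferase under the NPC1 promoter, 1500/well. Seeded 2 h, compound added, incubated 24 h at 37 °C. Luciferase reagent, 10 min ambient, then luminescence.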
SMN2 splice enh: qHTS Assay for Enhancers of SMN2 Splice Variant Expression | HEK293 SMN2-luciferase splicing reporter, luminescence, 30-36 h | Potency, µM (series often up to 46.1 µM), hits mostly activators | hit rate 2.8% among 210,000 | AID 1458, 2008; further: nearly all actives have a fitted effect of over 55% in size
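qHTS luciferase splicing reporter: luminescence rises when SMN2 exon 7 is included in transfected HEK293 cells. Compound exposure lasted 30-36 h at 37C, with 4.5 mM final sodium butyrate as control, followed by a ONE-Glo read.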
Rab9 prom act: qHTS Assay for Rab9 Promoter Activators. Huh7 Rab9 promoter-luciferase reporter, luminescence, 24 h. Potency, µM (series often up to 9.22 µM), hits mostly activators. hit rate 2.8% among 320,000. AID 485297, 2010; further: nearly all actives have a fitted effect of over 60% in size
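Stable Rab9-luc Huh7, 1500 cells/well, 2 h settle; cmpd in DMSO, 24 h, 37 °C/5% CO2; luciferase reagent 10 min RT; luminescence.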
KinaseGlo FLuc: Counterscreen for Luciferase (Kinase-Glo TM) Inhibition; Kinase-Glo luciferase, ATP luminescence, 8 min; Potency, µM (doses to about 38.3 µM), usual class: inhibitors; hit rate 0.28% among 200,000; further: nearly all actives have a fitted effect of over 60% in size
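Kinase-Glo luciferase light output from ATP and luciferin was measured with 10 uM ATP, within the enzyme's linear range. Buffer: 50 mM imidazole pH 7.2, 50 mM KCl, 7 mM MgCl2, 0.01% Tween 20, 0.05% BSA; luminescence read after 8 min at ambient temperature.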
Large screens that a line does not name were inactive. Rows were chosen to be rich in hits. Some 7.5% of all compounds tested hit in one or more screens of this group. The call rests on the fitted dose curve; in most records, active means well fitted curve in the direction sought with a large enough effect; inconclusive means small, poorly fitted or top-dose-only effect, or another doubt; inactive means no such curve, though single readings can be large; an effect the other way counts as inactive or inconclusive.

Cc1ccc(O)c(CNc2cccc(C)n2)c1	none (no result: SMN2 splice enh, KinaseGlo FLuc)
Cn1cc(Cl)c(C(=O)N/N=C/c2ccc3c4c(cccc24)CC3)n1	FLuc modulator 0.536µM, ELG1 genotox inconclusive, NPC1 promoter act 2µM, Rab9 prom act 1.41µM (no result: SMN2 splice enh, KinaseGlo FLuc)
COc1ccc(-c2cc(-c3cc(C)ccc3O)[nH]n2)cc1	FLuc modulator 12µM, ELG1 genotox inconclusive (no result: SMN2 splice enh)
Cc1ccc(NC(=O)CN(C)C(=O)CCC(=O)c2cccs2)cc1	none
CN(C(=O)c1ccc(OC2CCN(CCc3ccccc3)CC2)cc1)C1CCCCC1	none
Fc1cccc(NC(=S)N2CCN(c3ccccn3)CC2)c1	none (no result: SMN2 splice enh, KinaseGlo FLuc)
CCC1CCc2sc(C(=O)NCc3ccccn3)cc2C1 (stereo not drawn)	FLuc modulator 15.1µM, ELG1 genotox inconclusive, NPC1 promoter act inconclusive (no result: SMN2 splice enh, KinaseGlo FLuc)
O=C(/C=C/c1ccco1)Nc1ccc(Oc2ccc(Cl)cc2)cc1	none
